Screening results as filed in PubChem.
Most compounds without a hit are left out; they make up all but 7.9% or so of the library.
MCF10A rereplic: A quantitative high throughput screen for small molecules that induce DNA re-replication in MCF 10a normal breast cells; Potency, µM (titrated, usually from 46.1 µM), inactives show top-dose activity, positive = re-replication, most hits filed as activators; MCF 10A DNA re-replication, Hoechst nuclear intensity, 48 h; hit rate 2.9% among 350,000; AID 624296, 2012; further: % of control where 0% means no effect; nearly all actives have a fitted effect of over 50% in size
HT1080 IDH1KD tx: qHTS for induction of synthetic lethality in tumor cells producing 2HG: qHTS for the HT-1080-IDH1KD cell line; HT-1080 IDH1 knockdown viability, ATP luminescence, 48 h; Potency, µM (doses to about 46.1 µM), for the others: at the highest dose activity, negative = toxicity, actives largely listed as cytotoxic; hit rate 2% among 360,000;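 further: 0% = DMSO wells and -100% = cell-free medium wells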
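IDH1KD HT-1080 cells, 750/well, RPMI + 5% FBS; compound pinned after 2 h settling; 48 h, 37 °C; CellTiter-Glo luminescence; % activity normalised to DMSO and no-cell wells; curves fitted, classed by r2 and efficacy.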
KB-V1 MDR tox: qHTS assay for MDR1-selective chemotherapeutics: Primary screen using the drug-selected MDR subline cells KB-V1. KB-V1 MDR cells viability, CellTiter-Glo, 72 h. Potency, µM (highest dose often 46.1 µM), most hits filed as cytotoxic. hit rate 3.4% among 400,000. AID 1347076, 2019; further: on the % scale 0 is the no-effect control and ±100 the full control effect; nearly all actives have a fitted effect of over 60% in size
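qHTS viability screen in drug-selected KB-V1 MDR cells: 72 h compound treatment at 37 degrees C, ATP luminescence end point.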
HT1080-NT tox: qHTS for induction of synthetic lethality in tumor cells producing 2HG: qHTS for the HT-1080-NT fibrosarcoma cell line | Potency, µM (series often up to 46.1 µM), for inactives: at the top dose activity, negative = less viability, actives largely listed as cytotoxic | AID 686970, 2013 | hit rate 1.6% among 360,000 | HT-1080-NT fibrosarcoma viability, CellTiter-Glo ATP luminescence, 48 h;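 further: NT is the 2HG producing partner of a matched IDH1 knockdown line; 0% = DMSO-treated cells and -100% = media-only wells without cells; nearly all actives have a fitted effect of over 55% in size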
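A 48-hour cytotoxicity screen used HT-1080-NT cells plated 2 hours before compound delivery. ATP-based CellTiter-Glo luminescence measured viability, normalized to DMSO and no-cell controls.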
KB-3-1 tox: qHTS assay for MDR1-selective chemotherapeutics: Primary screen using the parental adenocarcinoma cell KB-3-1 | Potency, µM (doses to about 46.1 µM), most hits filed as cytotoxic | AID 1347075, 2019 | hit rate 1.4% among 400,000 | KB-3-1 viability, CellTiter-Glo ATP luminescence, 72 h; further: on the % scale 0 is the no-effect control and ±100 the full control effect; nearly all actives have a fitted effect of over 60% in size
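Here the drug-naive KB-3-1 line serves as comparator for MDR sub-line selectivity; cells received compound titrations, 72 h at 37 °C, then CellTiter-Glo readout.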
SW480 rereplic: A quantitative high throughput screen for small molecules that induce DNA re-replication in SW480 colon adenocarcinoma cells | SW480 DNA re-replication, Hoechst DNA content imaging, 48 h | Potency, µM (doses to about 46.1 µM), for the others: top-dose re-replication activation, most hits filed as activators | hit rate 1.8% among 340,000 | AID 624297, 2012; further: % of control where 0% means no effect; nearly all actives have a fitted effect of over 55% in size
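Quantitative HTS format with DMSO vehicle controls; 48 hr drug incubation at 37 C, then 40 min Hoechst staining and scanning imager measurement at 405 nm excitation.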
Starred values were filed as active, the others as inactive; i = inactive; ? = inconclusive; nt = not tested or not shown; ! = not active in a repeat; [ ] = dose if it differs, or a comment. The call rests on the fitted dose curve; in most records, active means well fitted curve in the direction sought with a large enough effect; inconclusive means small, poorly fitted or top-dose-only effect, or another doubt; inactive means no such curve, though single readings can be large; an effect the other way counts as inactive or inconclusive. Potency means the concentration at half of the fitted maximal effect.

SMILES	MCF10A rereplic	HT1080 IDH1KD tx	KB-V1 MDR tox	HT1080-NT tox	KB-3-1 tox	SW480 rereplic
COc1cccc(-c2ccc(NC(=O)C3CCCN(Cc4cnn(C(C)C)c4)C3)cc2)c1 (stereo unspecified)	18.4µM*	?	i	18.4µM*	?	?
CCCOc1ccc(C2C(=O)N(C3CCCCC3)CC(=O)N2C2CCCCC2)cc1OC (stereo unspecified)	nt	nt	i	nt	i	nt
CN(C)c1ccc(CNC(=O)C2(C)Cc3c(-c4ccc(N(C)C)cc4)ccnc3O2)cc1 (stereo unspecified)	nt	?	i	?	?	nt
COc1cc(NC(=O)CSc2nc3cc(C)ccc3cc2C)c(C(=O)O)cc1OC	5.6%	5.1%	i	4.0%	?	0.3%
COc1ccccc1C(=O)O/N=C(\N)c1ccc(Cl)cc1	-23.0%	1.3%	i	3.0%	i	-5.7%
Cc1nc2c(ccc3nc(NC(=O)c4ccc(S(=O)(=O)N(C)C)cc4)sc32)s1	12.6%	0.4%	i	-15.4%	i	6.7%
CCOC(=O)c1cnc2ccc(C)cc2c1Nc1ccc(N2CCOCC2)cc1	20.6µM*	?	i	?	?	15.6%
O=C(CC1(O)C(=O)N(Cc2ccccc2Cl)c2ccccc21)c1ccco1 (stereo unspecified)	?	2.8%	?	1.0%	?	18.4µM*
CCOC(=O)c1c(C)oc2c1c(C(c1ccccc1)N1CCOCC1)c(O)c1ccccc12 (stereo unspecified)	4.11µM*	0.4%	18.4µM*	0.4%	i	?
O=C(CCC(=O)N1CCN(c2ccc(C(F)(F)F)cn2)CC1)c1cccs1	0.2%	-4.8%	i	-2.9%	i	-13.3%
CCOc1ccc(S(=O)(=O)/N=C(/Nc2ccc(C)c(S(=O)(=O)N3CCOCC3)c2)c2ccccc2)cc1	4.9%	-0.4%	9.2µM*	-2.7%	i	0.9%
C=CC[C@@H](CC(=O)N[C@H](CO)Cc1ccccc1)C(=O)N[C@H](COC(=O)[C@@H](CC=C)CC(=O)OC(C)(C)C)Cc1ccccc1	4.3%	-22.3%	i	-18.1%	?	45.7%[9.22 µM]
Cc1cccc(-c2nsc(SCC(=O)NCc3ccco3)n2)c1	11.7%	-1.3%	20.6µM*	0.7%	i	-1.0%
C=Cc1ccc(Cn2c(C(=O)O)c(CNCc3cccs3)c3ccc(C)cc32)cc1	nt	nt	i	nt	i	nt
C[C@]12CC[C@@H]3c4ccc(OC(=O)c5ccccc5)cc4CC[C@H]3[C@@H]1CC[C@@H]2O	29.9µM*!	0.3%	20.6µM*	-0.6%	?	-43.3%
COC1=CC(=O)C=C(OC)C1=O	?	?	i	18.4µM*	?	-0.5%
COC(=O)NC1CSCC1OC(=O)CCN1C(=O)c2ccccc2C1=O (stereo unspecified)	-4.8%	-2.0%	i	-0.1%	i	-3.9%
CCCc1cc(N2CCCC(C(=O)Nc3cc(Cl)ccc3OC)C2)n2ncnc2n1 (stereo unspecified)	17.5%	-1.6%	13µM*	13.5%	i	-9.6%
N/C(=N/OC(=O)c1ccccc1Cl)c1ncc([N+](=O)[O-])s1	?	18.4µM*	?	29.1µM*	23.1µM*	?
C=CCn1c(=O)c2c(nc3n2CCCN3CCc2ccccc2)n(C)c1=O	22.2%	1.4%	i	18.1%	i	-5.9%
Cc1ccc(S(=O)(=O)N2CCN(c3ncccn3)CC2)c(C)c1	-5.6%	-3.0%	i	-2.7%	i	-43.4%
NC(CSC(c1ccccc1)(c1ccccc1)c1ccc2c(c1)OCO2)C(=O)O (stereo unspecified)	nt	18.4µM*	i	11.6µM*	i	nt
